Rows were chosen to be rich in hits. Some 10% of all compounds tested hit in one or more screens of this group.
KinaseGlo FLuc: blocks Kinase-Glo luciferase, a counter-screen artifact. Kinase-Glo luciferase, ATP luminescence, 8 min. Q27757. hit rate 0.28% among 200,000. AID 1379. Potency, µM (series often up to 38.3 µM), hits mostly inhibitors; active = well fitted inhibition curve with a large enough effect; inconclusive = small, poorly fitted or top-dose-only effect; also: nearly all actives have a fitted effect of over 60% in size
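Compound is pinned into ATP-containing buffer (10 uM ATP, imidazole pH 7.2, 7 mM MgCl2). Kinase-Glo luciferase reagent is then added. Light output is recorded following an 8-min room-temperature incubation.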
PNC assembly inh: inhibitors of perinucleolar compartment assembly; hit rate 3.1% among 140,000; PC3M PTB-GFP, PNC prevalence imaging, 16 h; stronger effect = lower value; activity change (PNC), negative = inhibition, % at 10 µM;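 active = readout at or below -70, meaning at least 70% loss of cells showing the perinucleolar compartment, a nuclear body marking cancer cells; inconclusive = readout between -30 and a set limit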
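Read-out is percentage of cells bearing a perinucleolar compartment, from automated 20x imaging of fixed, Hoechst-stained PC3M PTB-GFP cells. Cells were seeded 4 h, then exposed 16 h to compound (23 nl of library stock) in duplicate plates.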
Lamin A splicing: LMNA splicing modulation; HeLa LMNA splicing GFP/RFP minigene ratio, 48 h; Potency, µM (titrated, usually from 46.1 µM), usual class: inhibitors; hit rate 0.01% among 200,000; AID 1487; active = well fitted inhibition curve with a large enough effect in the signal ratio, with a control signal flat, not every such curve was filed as active; inconclusive = small, poorly fitted or top-dose-only effect, or effect the other way, or a change in a side signal; the % refers to the signal ratio
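S3 HeLa stable clones carrying a lamin A-EGFP splicing minigene plus DsRed2 were seeded at 600 cells/well in Opti-MEM with 2% FBS, pin-dosed and incubated 48 h at 37°C. Acumen cytometry (488 nm) gave the GFP/RFP total-intensity ratio.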
HPGD inh: blocks human HPGD enzyme activity. hit rate 4.3% among 150,000. P15428. Potency, µM, hits mostly inhibitors. purified HPGD, NADH fluorescence kinetic, PGE2 substrate. AID 894
Target sequence (P15428 whole entry, looked up): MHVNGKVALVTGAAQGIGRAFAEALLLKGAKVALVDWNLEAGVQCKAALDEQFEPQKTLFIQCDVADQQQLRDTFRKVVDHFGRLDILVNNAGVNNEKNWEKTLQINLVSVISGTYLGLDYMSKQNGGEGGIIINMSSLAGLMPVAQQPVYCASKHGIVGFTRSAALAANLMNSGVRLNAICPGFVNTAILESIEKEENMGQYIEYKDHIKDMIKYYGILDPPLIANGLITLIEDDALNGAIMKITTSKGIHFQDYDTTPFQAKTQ
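20 nM HPGD preincubated 15 min at room temperature with compound in 50 mM Tris-HCl pH 8, 0.01% Tween 20. Started with 1 mM NAD+ and 30 uM prostaglandin E2; NADH fluorescence (360/450 nm) read 5 times over 30-s intervals, last minus first.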
IMPase inh: cell-permeable inhibitors of inositol monophosphatase (IMPase). 120,000 tested, under 10 active. P97697. CHO-M1 cells, IP1 accumulation, HTRF TR-FRET ratio. inhibition (IP1 accumulation), % at 46.1 µM; active = well fitted curve in the direction sought with a large enough effect in the signal ratio, not every such curve was filed as active; inconclusive = small, poorly fitted or top-dose-only effect, or a change in a side signal; inactive = no such curve, though single readings can be large or run the other way; the % refers to the signal ratio;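 also: cells stimulated with carbachol in lithium chloride buffer; higher means more IMPase inhibition seen as more IP1 and lower FRET ratio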
Target sequence (P97697 whole entry, looked up): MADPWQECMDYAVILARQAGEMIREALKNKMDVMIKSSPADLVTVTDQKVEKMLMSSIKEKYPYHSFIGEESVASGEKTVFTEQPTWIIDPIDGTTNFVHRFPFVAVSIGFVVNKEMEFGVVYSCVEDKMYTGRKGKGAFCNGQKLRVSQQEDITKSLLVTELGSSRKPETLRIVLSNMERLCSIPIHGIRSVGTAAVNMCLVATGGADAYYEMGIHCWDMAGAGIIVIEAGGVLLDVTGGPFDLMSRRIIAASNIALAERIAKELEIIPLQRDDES
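The IP-One HTRF competitive assay in carbachol-stimulated CHO-M1 cells quantifies cellular IP1. Compounds spanned up to 46 uM final, and activity is expressed as AC50 from concentration-response fits of the ratio and donor data.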
ALDH1A1 block: ALDH1A1 (human) enzyme inhibition. P00352. AID 1030. Potency, µM (series often up to 75.3 µM), usual class: inhibitors. Purified ALDH1A1, NADH fluorescence, propionaldehyde substrate. hit rate 7.3% among 220,000
A number is an active result; n = inactive; u = inconclusive; x = not tested or not shown; [ ] = remark or other dose. Unless noted, calls follow the shape of the dose curve; as a rule, active = well fitted inhibition curve with a large enough effect (not every such curve was filed as active); inconclusive = small, poorly fitted or top-dose-only effect, or another doubt; inactive = no such curve, though single readings can be large or run the other way.

SMILES | KinaseGlo FLuc | PNC assembly inh | Lamin A splicing | HPGD inh | IMPase inh | ALDH1A1 block
O=C(Nc1ccc2c(c1)OCCO2)c1ccccn1 | 13µM | x | n | x | x | n
O=C(NCC1CCCO1)c1csc(Nc2cccc3ccccc23)n1 (stereo not given) | 13µM | x | u | x | x | n
Cc1ccc(S(=O)(=O)CCC(=O)c2ccc(O)cc2O)cc1 | n | n | u | n | n | 0.28µM
COc1ccccc1NC(=O)CSc1nnnn1Cc1ccccc1 | n | u | n | n | n | n
CN1CCc2nc3sc(C(=O)NCc4ccccc4)c(N)c3cc2C1 | n | x | u | x | x | 25.1µM
Cc1ccnc(NC(=S)NC(=O)c2cncc(Br)c2)c1 | n | -100 | n | n | x | n
CCC1(C)Cc2c(sc3nc(SCC(=O)O)[nH]c(=O)c23)CO1 (stereo not given) | n | -102.3 | n | u | n | u
O=c1cc(CSc2nnc(COc3ccc(Cl)cc3)o2)c2ccccc2[nH]1 | n | n | u | n | n | n
CCN(CC(=O)Nc1ccc2c(c1)OCCO2)Cc1cc(=O)n2ccsc2n1 | n | x | x | x | x | 20µM
Cc1cccc(OC2CCN(Cc3c(C(=O)N4CCCC4)nc4ccccn34)CC2)c1 | n | x | x | x | x | u
Cn1c(-c2sccc2OCc2ccccc2)n[nH]c1=S | n | n | n | u | n | u
COc1ccc(N(CC(=O)NC2CCCCC2)C(=O)CNC(=O)c2ccco2)cc1OC | n | -100 | n | n | n | n
O=c1[nH]c(=O)n(Cc2ccccc2)c2nc(-c3ccco3)cc(C(F)(F)F)c12 | n | n | u | u | n | u
N#CCN1CCC(c2cc(-c3ccco3)n[nH]2)CC1 | n | x | n | x | x | 22.4µM
Cc1ccc(-n2c(C)cc(C3N=C(N)Nc4nc5ccccc5n43)c2C)c(C)c1 (stereo not given) | n | n | n | n | n | 12.6µM
Cc1ccc(C(C)C)cc1S(=O)(=O)NCc1cccnc1 | n | n | n | n | n | 20µM
COCC#Cc1ccc(C2C(C)CCC3C(=O)N4C(CCC(C)C4c4ccc(C#CCOC)cc4)C(=O)N32)cc1 (stereo not given) | x | x | x | x | x | n[13.5 µM]
Nc1nnc(CC(c2ccccc2)c2ccccc2)s1 | n | u | n | 22.4µM | n | n
CC(SCc1ccccc1)C(=O)N/N=C/c1cccs1 (stereo not given) | n | n | n | n | n | n
CN(c1ccc(C(=O)N2CCCCC2)cc1)S(C)(=O)=O | n | n | n | 10µM | n | n
O=C(O/N=C\c1ccc(N2CCOCC2)c([N+](=O)[O-])c1)c1ccc(F)cc1 | n | n | n | n | n | u
CCOC(=O)N1CCC(NC(=O)C2CCCN(C(=O)c3cc4sccc4n3C)C2)CC1 (stereo not given) | n | n | u | n | n | u
C(=C1/CCCC2=C1Nc1ncnn1C2c1ccccc1)/c1ccccc1 (stereo not given) | n | u | u | 25µM | n | n
CCCCOc1ccc(Cl)cc1CSc1nnc(C)n1N | n | -97 | n | n | n | n
CCNC(=O)c1c(N)sc2c1CCCCC2 | n | n | n | 28µM | n | 28µM
SMILES | KinaseGlo FLuc | PNC assembly inh | Lamin A splicing | HPGD inh | IMPase inh | ALDH1A1 block
Cc1ccc2nc(COc3cccc(NC(=O)COc4ccc(F)cc4)c3)cc(=O)n2c1 | x | x | n | x | x | x
Cc1cc(C)nc(NC(=O)C(c2ccccc2)c2ccccc2)c1 | n | n | n | n | x | 14.1µM
CSCCC(NC(=O)c1cc(C)oc1C)C(=O)O (stereo not given) | n | n | n | n | n | n
O=C(C[n+]1cc(-c2ccccc2)n2c1CCC2)c1cccs1 | n | x | n | x | x | n
CC1(C)CC(=O)C(C=Nc2cc(C(=O)c3ccccc3)ccc2N)=C(O)C1 | n | x | u | x | x | 11µM
COc1ccccc1CN1CCCC2(CCN(C(=O)c3ccncc3)CC2)C1 | n | x | x | n | x | u
CCN(CC)c1ccc2c(Cl)c(Br)c(=O)oc2c1 | n | n | u | n | u | 3.2µM
Cc1cc(NC(c2cccnc2)c2ccc3cccnc3c2O)no1 (stereo not given) | n | n | u | n | n | n
Fc1cc(F)c(C2SCCN2C(=S)Nc2cccc(C(F)(F)F)c2)c(F)c1 (stereo not given) | x | x | x | x | x | 14µM

Compound activity deposited in PubChem by National Center for Advancing Translational Sciences (NCATS).
